Measurements from PubChem BioAssay (NCI).
Compounds without any hit were thinned out: in the full panel of roughly 83,000, 20% have a hit.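 Percent growth is the endpoint: 0 to 100 indicates growth inhibition (40 means 60% inhibition), 0 means no net growth, and negative values indicate cell death.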 Activity calls are given as the source filed them. How the source made its calls: active means growth percent below 10; inactive means the rest.

test system: SNB-19 CNS; assay: NCI-60 one-dose screen, 48 h (100 = growth as untreated, 0 = no growth, -100 = all killed); conditions: 10 µM unless noted

Row | SMILES | growth
1 | CNc1cc(C(=O)O)nc(NC)n1 | 92.5% (inactive)
2 | Brc1ccc2c(c1)CN(C1CCCCC1)CO2 | 103% (inactive)
3 | CCN=C1C=CC(=C(c2ccc(N(CC)CC)cc2)c2ccc(N(CC)CC)cc2)c2ccccc21 | -57.8% (active)
4 | O=C(CSc1nc2ccc([N+](=O)[O-])cc2[nH]1)Nc1ccc(F)c(Cl)c1 | 11.6% (inactive)
5 | COc1ccc(-c2ccc(NNC(=O)c3ccc(F)cc3)nn2)cc1OC | 68.3% (inactive)
6 | CCOC(CNC(=O)c1cccc([N+](=O)[O-])c1)OCC | 103% (inactive)
7 | CN(C)C(=S)Sc1ccc([N+](=O)[O-])cc1[N+](=O)[O-] | 83.2% (inactive)
8 | CCN(CC)CC(C)Nc1ccc(C)c2sc3ccccc3c(=O)c12 (stereo unspecified) | 53.8% (inactive)
9 | CN(C)Cc1ccc[nH]1 | 97.7% (inactive)
10 | CNC(=O)c1cc(Oc2cccc3nc(NC(=O)Nc4cc(C(F)(F)F)cc(C(F)(F)F)c4)ccc23)ccn1 | 38.8% (inactive)
11 | CC1=CC[C@@H]2C(C)(C)[C@@H](O)CC[C@@]2(C)[C@@H]1COc1ccc2ccc(=O)oc2c1 | 81.2% (inactive)
12 | CC(=O)CC(=O)SC1=NCCS1 | 107% (inactive)
13 | CSc1cccc([N+](=O)[O-])c1 | 110% (inactive)
14 | O=C1/C(=C\c2cccn2Cc2ccccc2)c2ccccc2N1c1c(Cl)cccc1Cl | 79.7% (inactive)
15 | COc1ncnc2c(-c3ccccc3)cn(COCc3ccccc3)c12 | 78% (inactive)
16 | C=C(C)[C@@H]1CC[C@]2(C(=O)NCCCN)CC[C@]3(C)[C@H](CC[C@@H]4[C@@]5(C)CC[C@H](O)C(C)(C)[C@@H]5CC[C@]43C)[C@@H]12 | -29.5% [100 µM] (active)
